Test results reported in PubChem BioAssay AID1159580 (chemical genetic matrix, 2015).
“And” between values parts separate entries of the source, which are not always exact repeats. Identical values can stand only once. In all, about 5,500 compounds went through this assay and about 2,000 (36%) were called active. About 18% were inconclusive and are not listed. No stated cut-off is given here; in the data, active means normalized growth mostly below about 0.91 (no sharp cut-off); inconclusive means no clear call, values can overlap the other calls; inactive means mostly above about 0.92. The list shows a part of the results.

Test: chemical genetic growth profiling, strain panel (AID 1159580);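 further: tested at 20 µM; growth read once vehicle control cultures reached saturation at 30 °C; 1 = growth at the plate median or of vehicle wells; lower values mean less growth of the strain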
Conditions: S. cerevisiae deletion strains, growth OD

Measured: normalized growth

CN(Cc1cc(Br)cc(Br)c1N)C1CCCCC1
active: locus YJR066W, strain TOR1, hits give low values 0.81
inactive: locus YAL021C, strain ccr4, hits give low values 0.979 | locus YAL026C, strain drs2, hits give low values 1.03 | locus YAL030W, strain snc1, hits give low values 1.06 | locus YBL061C, strain skt5, hits give low values 1.03 | locus YBR009C, strain hhf1, hits give low values 1 | locus YBR021W, strain FUR4, hits give low values 0.948 | locus YBR023C, strain chs3, hits give low values 1.03 | locus YBR171W, strain sec66, hits give low values 1.06 | locus YBR229C, strain ROT2, hits give low values 1.01 | locus YBR231C, strain swc5, hits give low values 1.02 | locus YBR279W, strain paf1, hits give low values 1.02 | locus YCL011C, strain gbp2, hits give low values 1.02 | locus YCL016C, strain dcc1, hits give low values 1.01 | locus YCL029C, strain bik1, hits give low values 1.02 | locus YCL061C, strain MRC1, hits give low values 1.01 | locus YCL069W, strain vba3, hits give low values 1.03 | locus YCR088W, strain abp1, hits give low values 1.05 | locus YDL005C, strain med2, hits give low values 1.07 | locus YDL035C, strain GPR1, hits give low values 0.943 | locus YDL040C, strain nat1, hits give low values 1.03 | locus YDL074C, strain BRE1, hits give low values 0.954 | locus YDL101C, strain DUN1, hits give low values 0.999 | locus YDL134C, strain PPH21, hits give low values 1 | locus YDL185W, strain tfp1, hits give low values 1.02 | locus YDL192W, strain arf1, hits give low values 1.02 | locus YDR001C, strain nth1, hits give low values 1.03 | locus YDR069C, strain doa4, hits give low values 0.983 | locus YDR101C, strain arx1, hits give low values 0.999 | locus YDR137W, strain rgp1, hits give low values 1.03 | locus YDR159W, strain sac3, hits give low values 1.09 | locus YDR162C, strain NBP2, hits give low values 1.02 | locus YDR195W, strain ref2 1.13 | locus YDR297W, strain sur2, hits give low values 1.03 | locus YDR318W, strain mcm21, hits give low values 0.982 | locus YDR334W, strain swr1, hits give low values 1.03 | locus YDR335W, strain msn5, hits give low values 1.02 | locus YDR388W, hits give low values 1.01 | locus YDR392W, strain spt3, hits give low values 0.975 | locus YDR502C, strain sam2, hits give low values 0.996 | locus YEL003W, strain gim4, hits give low values 1.01 | locus YEL037C, strain rad23, hits give low values 1.03 | locus YEL061C, strain CIN8 (second series), hits give low values 0.991 | locus YEL061C, strain CIN8, hits give low values 0.975 | locus YER015W, strain faa2, hits give low values 1.03 | locus YER016W, strain bim1, hits give low values 0.988 | locus YER110C, hits give low values 1.03 | locus YER111C, strain swi4, hits give low values 1.04 | locus YER155C, strain BEM2 (second series), hits give low values 1.03 | locus YER155C, strain BEM2, hits give low values 1.01 | locus YER167W, strain BCK2, hits give low values 1.02 | locus YFR010W, strain ubp6, hits give low values 0.994 | locus YGL078C, strain dbp3, hits give low values 1.02 | locus YGL086W, strain mad1, hits give low values 0.967 | locus YGL167C, strain pmr1, hits give low values 1.03 | locus YGL173C, strain kem1, hits give low values 0.995 | locus YGL227W, strain vid30, hits give low values 1.04 | locus YGL240W, strain doc1, hits give low values 0.965 | locus YGL248W, strain PDE1, hits give low values 0.984 | locus YGL253W, strain hxk2, hits give low values 1.03 | locus YGR135W, strain pre9, hits give low values 1.02 | locus YGR252W, strain gcn5, hits give low values 0.84 | locus YHR013C, strain ard1, hits give low values 1.06 | locus YHR027C, strain rpn1, hits give low values 1.01 | locus YHR030C, strain SLT2, hits give low values 1.02 and 0.894 | locus YHR079C, strain IRE1 (second series), hits give low values 1.02 | locus YHR079C, strain IRE1, hits give low values 0.936 | locus YHR094C, strain hxt1, hits give low values 1.03 | locus YHR129C, strain ARP1, hits give low values 1.01 | locus YHR142W, strain chs7, hits give low values 1.06 | locus YHR200W, strain rpn10, hits give low values 1.01 | locus YIL066C, strain RNR3, hits give low values 0.991 | locus YIL073C, strain SPO22, hits give low values 1.06 | locus YIL125W, strain kgd1, hits give low values 1.01 | locus YIR030C, strain dcg1, hits give low values 1.02 | locus YJL092W, strain hpr5, hits give low values 1.03 | locus YJL095W, strain BCK1 (second series), hits give low values 1.02 | locus YJL095W, strain BCK1, hits give low values 0.97 and 0.902 | locus YJL115W, strain asf1, hits give low values 1.06 | locus YJL129C, strain trk1, hits give low values 1.03 | locus YJL134W, strain LCB3, hits give low values 1.02 | locus YJL154C, strain vps35, hits give low values 1.03 | locus YJL164C, strain tpk1, hits give low values 1.02 | locus YJL166W, strain qcr8, hits give low values 1 | locus YJL168C, strain set2, hits give low values 1.02 | locus YJL187C, strain SWE1 (second series), hits give low values 0.974 | locus YJR043C, strain POL32, hits give low values 0.987
